39 compounds from the supplement of paper PMC9844399 can be followed below.

Counter-ions that a name gives are not always drawn.
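For MALAT1 nuclear FISH intensity, robust Z-score vs DMSO in this document: High-content confocal imaging of branched-DNA amplified FISH in 384-well plates, Hoechst-defined nuclei, score is well value minus plate DMSO median over DMSO robust SD, four wells per compound.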
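For nuclear count per well, robust Z-score vs DMSO in this document: Hoechst-stained nuclei counted by automated confocal imaging of four fields per well in 384-well plates, with the robust Z-score based on the per-plate DMSO median and robust SD.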

The subject of one test is HeLa. The test can be described thus: nuclear count per well, robust Z-score vs DMSO; higher = more cells (less toxicity). Particulars: 10 µM; 6 h.
Take `c1ccc2c(c1)[I+]c1ccccc1-2` [Diphenyleneiodonium chloride]: the “nuclear count per well” value was -4.3. Consider `CCCCCCCCCCCCCCCC(=O)OCC(COP(=O)([O-])OCC[N+](C)(C)C)OC(C)=O` (configuration not stated), for which the “nuclear count per well” value amounted to 0.209.

As to `CC(C)[C@@]1(NC(=O)[C@@H]2C[C@@H]3c4cccc5[nH]cc(c45)C[C@H]3N(C)C2)O[C@@]2(O)[C@@H]3CCCN3C(=O)[C@H](Cc3ccccc3)N2C1=O` [Dihydroergocristine mesylate], the “nuclear count per well” value was -8.41. The same measure, in the same setting: to `CNc1ccc2oc(CC3OC4(CCC3C)OC(C(C)C(=O)c3ccc[nH]3)C(C)CC4C)nc2c1C(=O)O` (configuration not stated) belongs 0.0899; to `N[C@@H]1C[C@H]1c1ccccc1.N[C@H]1C[C@@H]1c1ccccc1` [Tranylcypromine Hemisulfate], 0.252; to `CO[C@H](C/C=C\C=C\CC/C=C/C[C@H](C)/C=C/C(=C\C(=O)O)CC(=O)O)/C(C)=C\C=C(/C)C(=O)O` [Bongkrekic acid], -1.5. As for `C/C=C/[C@H]1O[C@@](O)([C@@H](C)[C@H](O)[C@H](C)[C@H]2OC(=O)/C(OC)=C/C(C)=C/[C@@H](C)[C@@H](O)[C@@H](CC)[C@@H](O)[C@H](C)C/C(C)=C/C=C/[C@@H]2OC)C[C@@H](O[C@H]2C[C@@H](O)[C@H](OC(N)=O)[C@@H](C)O2)[C@@H]1C` [Concanamycin A], the “nuclear count per well” value was determined as 0.662. Same read-out and setting: next, `CN(C)C(=O)Oc1cc(OC(=O)N(C)C)cc(C(O)CNC(C)(C)C)c1` (configuration not stated) [Bambuterol hydrochloride]: -0.623.

A further test deals with HeLa. The experiment in a line: MALAT1 nuclear FISH intensity, robust Z-score vs DMSO; higher = more nuclear MALAT1 lncRNA, active = -3 or less. The conditions noted are these: 10 µM; 6 h.
Regarding `CCCCCCCCCCCCCCCCOC[C@@H](O)COP(=O)([O-])OCC[N+](C)(C)C`, the “MALAT1 nuclear FISH intensity” value was 1.45 (inactive). The same measure, in the same setting: next, `Oc1ccccc1-c1ccccc1` [2-Phenylphenol]: -0.151 (inactive); `CCNC(=O)C1OC(n2cnc3c(N)ncnc32)C(O)C1O` (configuration not stated) [5'-N-Ethylcarboxamidoadenosine (NECA)]: -2.36 (inactive); `CCN(C)C(=O)Oc1cccc([C@H](C)N(C)C)c1` [Rivastigmine Tartrate]: -0.28 (inactive). Same read-out and setting: next, `CN1C(=O)C(O)N=C(c2ccccc2)c2cc(Cl)ccc21` (configuration not stated) [Temazepam]: -0.814 (inactive); `CCCCC/C=C\C/C=C\C/C=C\C=C\[C@H](CCCC(=O)O)OO`: -0.494 (inactive).

Consider `C=C1C/C(=C/C)C(=O)O[C@@H]2CCN3CC=C(COC(=O)[C@]1(C)O)[C@H]23` [Seneciophylline], for which the “MALAT1 nuclear FISH intensity” value was -0.29 (inactive). For `CCCCC[C@@H](/C=C/C=C\C/C=C\C/C=C\CCCC(=O)O)OO`, the “MALAT1 nuclear FISH intensity” value was 0.175 (inactive). For `CN1C(=O)CN=C(c2ccccc2)c2cc(Cl)ccc21` [Diazepam], the “MALAT1 nuclear FISH intensity” value was -0.457 (inactive). `CCOC(=O)CN1C(=O)CC(C[C@@H](O)C2C[C@@H](C)C[C@H](C)C2=O)CC1=O` (some centres not stated) [Cycloheximide-N-ethylethanoate]: the “MALAT1 nuclear FISH intensity” value was -0.0786 (inactive). Still for that read-out and setting: next, `NCC(CC(=O)O)c1ccc(Cl)cc1` (configuration not stated) [Baclofen]: 0.485 (inactive); `C=C(C)[C@H]1Cc2c(ccc3c2O[C@@H]2COc4cc(OC)c(OC)cc4[C@@H]2C3=O)O1` [Rotenone]: -0.366 (inactive). `O=C1Nc2ccc(Cl)cc2C(c2ccccc2Cl)=NC1O` (configuration not stated) [Lorazepam]: the “MALAT1 nuclear FISH intensity” value was 0.647 (inactive).

`Cc1cc2c(C(C)C)c(O)c(O)c(C=O)c2c(O)c1-c1c(C)cc2c(C(C)C)c(O)c(O)c(C=O)c2c1O` [Gossypol from cotton seeds]: the “MALAT1 nuclear FISH intensity” value was 2.4 (inactive). On to `CC(C)C[C@H](CN)CC(=O)O` [Pregabalin], for which the “MALAT1 nuclear FISH intensity” value is 0.496 (inactive). Turning to `COc1cc2c(c3oc(=O)c4c(c13)CCC4=O)[C@@H]1CCO[C@@H]1O2` [Aflatoxin B2], the “MALAT1 nuclear FISH intensity” value was -0.429 (inactive). With `C=CCN1C[C@H](C(=O)N(CCCN(C)C)C(=O)NCC)C[C@@H]2c3cccc4[nH]cc(c34)C[C@H]21` [Cabergoline], the “MALAT1 nuclear FISH intensity” value is -1.84 (inactive).

As for `COC1=CC(=O)O[C@@H](/C=C/c2ccccc2)C1`, the “MALAT1 nuclear FISH intensity” value was -1.01 (inactive). On the same count and under the same terms, to `CCCCCCCCCCCCCC(=O)O[C@@H]1[C@@H](C)[C@@]2(O)[C@@H](C=C(CO)C[C@]3(O)C(=O)C(C)=C[C@@H]23)[C@@H]2C(C)(C)[C@]12OC(C)=O` [Phorbol 12-myristate 13-acetate] belongs 1.8 (inactive); to `CC(C)N(CCC(C(N)=O)(c1ccccc1)c1ccccn1)C(C)C` (configuration not stated) [Disopyramide], -1.18 (inactive). For `C[C@@H]1C[C@@H]([C@H](O)CC2CC(=O)NC(=O)C2)C(=O)[C@@H](C)C1` [Cycloheximide], the “MALAT1 nuclear FISH intensity” value is 4.45 (inactive). Still for that read-out and setting: to `CC[C@@]1(O)C(=O)OCc2c1cc1n(c2=O)Cc2cc3ccccc3nc2-1` [Camptothecin] belongs -5.46 (active); to `CCCCC/C=C\C/C=C\C/C=C\C/C=C\CCCC(=O)NCCO` [Anandamide (20:4, n-6)], -0.357 (inactive). Consider `O[C@H]1[C@H]2[C@H](O)CCCN2C[C@H]1O` [swainsonine], for which the “MALAT1 nuclear FISH intensity” value is -1.77 (inactive). For `COc1ccc(C[C@H]2NC[C@H](O)[C@H]2OC(C)=O)cc1` [Anisomycin], the “MALAT1 nuclear FISH intensity” value is 4.99 (inactive). For `C[C@]1(O)CC[C@H]2[C@@H]3CCC4=CC(=O)CC[C@]4(C)[C@@]3(F)[C@@H](O)C[C@@]21C` [Fluoxymesterone], the “MALAT1 nuclear FISH intensity” value was 0.232 (inactive). On the same count and under the same terms, next, `CC(C)[C@@H]1NC(=O)[C@H](C)OC(=O)[C@@H](C(C)C)NC(=O)[C@@H](C(C)C)OC(=O)[C@H](C(C)C)NC(=O)[C@H](C)OC(=O)[C@@H](C(C)C)NC(=O)[C@@H](C(C)C)OC(=O)[C@H](C(C)C)NC(=O)[C@H](C)OC(=O)[C@@H](C(C)C)NC(=O)[C@@H](C(C)C)OC1=O` [Valinomycin]: -0.197 (inactive); `C=C1C[C@@H]2[C@H](CC[C@]3(C)C(=O)CC[C@@H]23)[C@@]2(C)C=CC(=O)C=C12` [Exemestane]: 0.212 (inactive); `Cn1c(CCCC(=O)O)nc2cc(N(CCCl)CCCl)ccc21`: -0.732 (inactive). For `CN1[C@@H]2C[C@@H](OC(=O)[C@H](CO)c3ccccc3)C[C@H]1[C@@H]1O[C@@H]12`, the “MALAT1 nuclear FISH intensity” value was -0.891 (inactive). `CC[C@@H]1/C=C/C=C/C[C@H](C)[C@H](O)[C@](C)(O)C(=O)[C@H](C)[C@@H](O)[C@H](C)C(=O)[C@H](C)[C@@H](O)[C@H](C)/C=C/C(=O)O[C@H]2[C@@H](C)[C@@H](CC1)O[C@@]1(CC[C@@H](C)[C@@H](C[C@H](C)O)O1)[C@@H]2C` [Oligomycin A]: the “MALAT1 nuclear FISH intensity” value was -1.38 (inactive). Still for that read-out and setting: to `c1ccc2c(c1)[I+]c1ccccc1-2` [Diphenyleneiodonium chloride] belongs -2.94 (inactive); to `CCCCCCCCCCCCCCCC(=O)OCC(COP(=O)([O-])OCC[N+](C)(C)C)OC(C)=O` (configuration not stated), -0.455 (inactive); to `CC(C)[C@@]1(NC(=O)[C@@H]2C[C@@H]3c4cccc5[nH]cc(c45)C[C@H]3N(C)C2)O[C@@]2(O)[C@@H]3CCCN3C(=O)[C@H](Cc3ccccc3)N2C1=O` [Dihydroergocristine mesylate], -10.4 (active).

Consider `CNc1ccc2oc(CC3OC4(CCC3C)OC(C(C)C(=O)c3ccc[nH]3)C(C)CC4C)nc2c1C(=O)O` (configuration not stated), for which the “MALAT1 nuclear FISH intensity” value is 0.367 (inactive). The same measure, in the same setting: next, `N[C@@H]1C[C@H]1c1ccccc1.N[C@H]1C[C@@H]1c1ccccc1` [Tranylcypromine Hemisulfate]: -0.0377 (inactive); `CO[C@H](C/C=C\C=C\CC/C=C/C[C@H](C)/C=C/C(=C\C(=O)O)CC(=O)O)/C(C)=C\C=C(/C)C(=O)O` [Bongkrekic acid]: 1.49 (inactive). On the same count and under the same terms, to `C/C=C/[C@H]1O[C@@](O)([C@@H](C)[C@H](O)[C@H](C)[C@H]2OC(=O)/C(OC)=C/C(C)=C/[C@@H](C)[C@@H](O)[C@@H](CC)[C@@H](O)[C@H](C)C/C(C)=C/C=C/[C@@H]2OC)C[C@@H](O[C@H]2C[C@@H](O)[C@H](OC(N)=O)[C@@H](C)O2)[C@@H]1C` [Concanamycin A] belongs -0.0392 (inactive); to `CN(C)C(=O)Oc1cc(OC(=O)N(C)C)cc(C(O)CNC(C)(C)C)c1` (configuration not stated) [Bambuterol hydrochloride], 0.417 (inactive).
